Data: PubChem BioAssay

Each molecule was assayed against Torsin-1A-interacting protein 1 (Homo sapiens) (UniProt Q5JTV8) (assay: compound microarray binding of lysate hLAP1 – cell lysate, small-molecule microarray, COS7 lysate, 635/667 nm fluorescence, primary screen (AID 1116)). Conditions: 635 nm fluorescence, higher = more signal.
Torsin-1A-interacting protein 1 (Homo sapiens), sequence (Q5JTV8 whole entry, looked up): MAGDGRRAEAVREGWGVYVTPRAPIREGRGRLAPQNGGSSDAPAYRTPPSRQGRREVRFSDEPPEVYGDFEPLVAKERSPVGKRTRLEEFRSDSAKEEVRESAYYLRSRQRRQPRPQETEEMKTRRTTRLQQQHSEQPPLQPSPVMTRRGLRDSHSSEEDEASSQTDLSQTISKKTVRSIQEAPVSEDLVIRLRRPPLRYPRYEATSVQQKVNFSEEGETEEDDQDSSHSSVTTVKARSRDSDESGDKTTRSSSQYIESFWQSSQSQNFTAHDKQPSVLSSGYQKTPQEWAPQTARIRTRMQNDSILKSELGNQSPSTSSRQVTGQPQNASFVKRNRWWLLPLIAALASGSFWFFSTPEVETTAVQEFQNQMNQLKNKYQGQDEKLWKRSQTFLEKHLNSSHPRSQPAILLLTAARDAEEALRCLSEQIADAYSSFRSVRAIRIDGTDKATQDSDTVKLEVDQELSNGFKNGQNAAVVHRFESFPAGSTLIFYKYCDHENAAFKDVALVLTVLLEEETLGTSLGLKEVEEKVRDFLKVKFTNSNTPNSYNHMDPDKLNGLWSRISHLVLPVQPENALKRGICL

Structure (SMILES)	composite z-score
O=C1O[C@H](Cc2ccccc2)[C@@H]2[C@H]3C=CCCC=C3CN2[C@H]1Cc1ccc(O)cc1	-0.0081
CN1C(=O)[C@@H]2[C@@H](CC(COc3ccccc3)=C3[C@@H](CCc4ccccc4)OB(O)C[C@@H]32)C1=O	0.0197
CCOC(=O)C[C@H]1[C@H](OC(=O)Cc2ccc3c(c2)OCO3)[C@@H](NC(=O)Cc2ccc(OC)cc2)c2cc(OCCCO)ccc2N1C(=O)Cc1ccc(OC)cc1	0.664
CN(C)CCCNC(=O)[C@@]1(Cc2ccccc2I)c2ccccc2C(=O)N(C2CCCCC2)[C@H]1c1ccc(CO)cc1	1.02
CCCCC(=C=CC[C@H](O)c1ccc(CO)o1)CCO	0.906
COC(=O)[C@@]1(Cc2ccc(F)cc2)[C@H]2c3cc(C(=O)N(C)C)n(C)c3C[C@H]2CN1C(=O)c1ccccc1	0.509
CC1CC/C=C\[C@H]2OC34C=CCN(c5ccc(Cl)cc5)C(=O)[C@H]3N(CCCCCCO)C(=O)[C@]4(C)C2C(=O)O1 (stereo not given in full)	-0.377
O=C1C[C@]2(c3ccc([N+](=O)[O-])cc3)C(=O)N(C3CC3)c3cc(CO)ccc3[C@H]2N1C1CCCCC1	-0.0456
CCCC[C@H]1C[C@@H]1[C@@H]1N(C(C)=O)[C@H](c2cccc(OC)c2)CC12CC2	0.632
Cc1ccc(S[C@]2(C(=O)NCC(F)(F)F)CC(=O)N(Cc3ccccc3C(F)(F)F)[C@@H]2c2ccc(CO)cc2)cc1	0.0216
Cc1ccc(S[C@]2(C(=O)NCCCN(C)C)CC(=O)N(C3Cc4ccccc4C3)[C@@H]2c2ccc(CO)cc2I)cc1	0.157
N#Cc1ccc(C(O)C2C=CC3C(=O)NC(=O)C3N2Nc2ccc(Cl)cc2Cl)cc1 (stereo not given)	2.08
O=C1O[C@@H](c2ccccc2)[C@@H](c2ccccc2)N2[C@@H](c3ccccc3OCCO)[C@]3(C(=O)Nc4ccc(C#CCCO)cc43)[C@@H](C(=O)NC[C@H](O)c3ccccc3)[C@H]12	2.7
COc1ccc([Si](C)(C)[C@@H]2[C@@H](CC(=O)N3Cc4ccccc4C[C@H]3CO)O[C@]3(C(=O)N(Cc4ccc(N5CCOC5=O)cc4)c4ccccc43)[C@H]2C)cc1	1.86
COc1ccccc1CN1C(=O)c2ccccc2[C@](Cc2ccccc2I)(C(=O)NCC(C)C)[C@@H]1c1ccc(CO)cc1	0.078
CC(C)(C)OC(=O)CC[C@@]1(C(=O)NCCN2CCOCC2)N=C(c2ccc(OCCCO)cc2)O[C@@H]1c1ccccc1CN=[N+]=[N-]	0.462
CC(C)=CCCC(C)=CC(O)C1C=CC2C(=O)NC(=O)C2N1Nc1ccccn1 (stereo not given)	1
CC(C)N1C(=O)c2ccccc2[C@](C)(C(=O)NCC(F)(F)F)[C@@H]1c1ccc(CO)cc1	0.716
Cc1ccc(S[C@]2(C(=O)NCc3ccccc3)CC(=O)N(Cc3ccccc3C(F)(F)F)[C@@H]2c2ccc(CO)cc2)cc1	0.328
Cc1ccccc1C(O)C1C=CC2C(=O)N(c3ccccc3)C(=O)C2N1Nc1ccccc1 (stereo not given)	1.54
O=C1OCCC=C[C@H]2OC34C=CCN(c5ccc6ccccc6c5)C(=O)[C@H]3N(CCO)C(=O)[C@@H]4C12 (stereo not given in full)	0.468
COCCCNC(=O)[C@@H]1c2ccccc2C(=O)N(Cc2ccc(OC(F)(F)F)cc2)[C@H]1c1ccc(CO)cc1	0.378
CCC(CC)C(O)C1C=CC2C(=O)N(c3ccccc3)C(=O)C2N1Nc1ccccc1F (stereo not given)	0.447
C=C1C(=O)C=C2CN(C(=O)c3ccccc3)[C@@](Cc3ccc(OC)cc3)(C(=O)OC)[C@@H]12	1.04
O=C(NC1CC1)[C@@H]1c2ccccc2C(=O)N(Cc2cc(C(F)(F)F)cc(C(F)(F)F)c2)[C@H]1c1ccc(CO)cc1	-0.0446
COC(=O)c1cccc([C@H]2OC(=CC(=O)OC(C)C)C[C@@H](c3cccc(C(=O)OC)c3)O2)c1	3.27
COc1cc(C(O)C2C=CC3C(=O)N(c4ccccc4)C(=O)C3N2Nc2ccccc2F)cc(OC)c1OC (stereo not given)	0.512
COCCOC(=O)N1C(=O)[C@@]2(c3cc(C#CCC(C(=O)OC)C(=O)OC)ccc31)[C@H](c1ccc(O)cc1)N1[C@H](c3ccccc3)[C@H](c3ccccc3)OC(=O)[C@H]1[C@@H]2C(=O)Nc1nc2ccccc2s1	0.83
COc1ccc([Si](C)(C)[C@@H]2[C@@H](CC(=O)N(CCO)Cc3ccccc3)O[C@]3(C(=O)N(Cc4ccc(N5C(=O)c6cccc7cccc5c67)cc4)c4ccccc43)[C@H]2C)cc1	0.762
C[C@@H]1ON(c2ccc(I)cc2)[C@H](c2cccc(NC(=O)OCC3c4ccccc4-c4ccccc43)c2)[C@H]1C(=O)N1C(=O)OC[C@H]1Cc1ccccc1	0.246
